Bioassay records from PubChem.
An excerpt weighted towards active compounds, which were near 21% of everything screened.
Pf growth 48h: inhibits P. falciparum growth in the first generation, 48 h; P. falciparum luciferase growth in erythrocytes, 48 h; Potency, µM (series often up to 28.7 µM), for the others: top-dose activity change, negative = inhibition, most hits filed as inhibitors; actives 5.9% (n = 310,000); AID 504832; note: potency is the fitted concentration of half-maximal effect; % is set by controls: 0 for no effect and ±100 for the full control effect
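Parasite viability was followed by luminescence of a genomically integrated firefly luciferase. Cultures held 0.1% parasitemia at 2% hematocrit (final), incubated under 5% CO2 at 37 C.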
HCMV antiviral: human cytomegalovirus inhibition; HFF cells, HCMV-luciferase reporter, 72 h; hits give low values; activity change, negative = inhibition, % at 57.5 µM; actives 4.5% (n = 410,000); in the data active = activity change below about -60%; inconclusive = no clear call, values can overlap the other calls; inactive = above about -39%; note: % is set by controls: 0 for no effect and ±100 for the full control effect
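Screen run at 2 compound doses on HFFs infected with reporter HCMV, MOI 1 PFU/cell. Luciferase activity from cell lysates at 72 h post infection gave inhibition relative to buffer-only and Salinomycin wells.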
CHX counter: affects cycloheximide protein synthesis inhibition readout, counter-screen. actives 12% (n = 300,000). cell reporter, cycloheximide protein synthesis inhibition counterscreen. max response, %; in the data active = max response mostly above about 13%, no sharp cut-off; inactive = mostly below about 14%; note: read at 38.3 µM for the half of the compounds with a filed dose; 0% is about no effect
Shiga inhibitor: Shiga toxin inhibition. Vero cells, Shiga toxin protein synthesis inhibition reporter. inhibition, % at 38.7 µM. actives 9.2% (n = 290,000). AID 2315; in the data active = inhibition mostly above about 28%, no sharp cut-off; inactive = mostly below about 43%; note: 0% is about no effect
HCV inhibitor: blocks hepatitis C virus | AID 651820 | Huh7.5.1 HCVcc-Cre infection, luciferase reporter, 44 h | actives 3.4% (n = 340,000) | Potency, µM (top dose mostly 41.8 µM), for the others: at the highest dose activity change, negative = inhibition, hits mostly inhibitors; note: potency is the fitted concentration of half-maximal effect; % is set by controls: 0 for no effect and ±100 for the full control effect
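A cell-based infection assay in which seeded cells (1,000 per well) receive test compound after 4 h, are inoculated with HCVcc-Cre at approximately 0.5 moi, and are incubated 44 h before luminescence detection.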
Pf growth 96h: P. falciparum growth inhibition at 96 hours | P. falciparum luciferase reporter growth, 96 h | Potency, µM (highest dose often 28.7 µM), for inactives: top-dose activity change, negative = inhibition, actives largely listed as inhibitors | actives 6.9% (n = 320,000) | AID 504834; note: potency is the fitted concentration of half-maximal effect; % is set by controls: 0 for no effect and ±100 for the full control effect
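Two parasite generations (96 h, 37 C, 5% CO2) of compound exposure in infected erythrocytes (0.05% parasitemia, 2% hematocrit). Luciferase-reporter P. falciparum; decreased luminescence indicates inhibited growth, aimed at apicoplast-acting delayed death.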
Numbers without * were called inactive; i = inactive; ? = inconclusive; · = no result shown; + = active, no number; [ ] = dose if it differs, or a comment. Unless noted, calls come from the whole dose curve; as a rule, active = well fitted inhibition curve with a large enough effect; inconclusive = small, poorly fitted or top-dose-only effect, or another doubt; inactive = no such curve, though single readings can be large or run the other way.

SMILES	Pf growth 48h	HCMV antiviral	CHX counter	Shiga inhibitor	HCV inhibitor	Pf growth 96h
CCc1ccc(CNC(=O)C2COc3ccc(OC)cc3C2)cc1 (centres undefined)	·	6	·	·	·	·
Cc1ccccc1NC(=O)CSc1ccc(-c2cccs2)nn1	·	32	·	·	·	·
CCCN(CC1CCCO1)C(=O)c1cc(COc2cccc(OC)c2)on1 (centres undefined)	?	0	14*	26	-16%	123%
Cc1ccc(C(=O)CC(=O)c2cc(Cl)ccc2O)cc1	?	?	35*	121*	13µM*	·
Cc1nc(-c2ccc(C(=O)O)cc2)cs1	13%	-34	1	15	18%	13%
Cn1ncc(N=Cc2ccc([N+](=O)[O-])cc2)c1C(=O)Nc1ccccc1	0%	-33	-2	-13	-14%	-13%
O=c1c(-c2ccccc2)c[nH]n1-c1cccc([N+](=O)[O-])c1	?	17	22*	77*	1%	?
O=C(c1cc(-c2ccccc2O)on1)N1CCc2ccccc2C1	·	20	25*	51	-15%	28%
O=C(COc1ccccc1O)Nc1ccccc1Cl	75%	81	71*	93*	1%	0%
O=C(COc1ccc(Cl)cc1)NCc1n[nH]c(=O)c2ccccc12	0%	19	·	·	10%	-23%
O=C(c1cc(-c2ccc(O)cc2)on1)N1CCc2ccccc2C1	·	7	5	46	-6%	0.37µM*
CC(C(=O)c1ccccc1)N1C(=O)c2ccccc2C1=O (centres undefined)	2%	-26	5	14	1%	-2%
S=C(NC1CC1)N1CCN(C(=S)NC2CC2)CC1	-4%	-13	28*	7	8%	?
Cc1occc1-c1nnc(SCC(=O)Nc2ccc3c(c2)OCO3)n1CC1CCCO1 (centres undefined)	-5%	-11	1	-18	4%	-67%
O=C(Nc1cccc(Cl)c1)c1ccc2c(=O)n3c(nc2c1)CCCCC3	-25%	-26	41*	102*	8.9µM*	?
O=C(Nc1cc(C(F)(F)F)ccc1Cl)c1cc(S(=O)(=O)NCc2ccccc2)ccc1F	·	-16	·	·	·	·
Clc1ccc(Oc2cnc3ccccc3n2)cc1	-9%	-23	21*	33*	-1%	54%
COc1ccc(CCNC(=O)C23CN(Cc4ccccc4)CC2C(c2cccc([N+](=O)[O-])c2)=NO3)cc1 (centres undefined)	?	28	6	-1	-26%	?
CC1(C)Oc2ccc3ccc(=O)oc3c2/C(=C/NNC(N)=O)C1=O	-3%	-95*	-1	-4	-14%	25%
CC(=O)Nc1ccc(NC(=O)COC(=O)c2ccc(S(=O)(=O)N(C)c3ccccc3)cc2)cc1	·	-100*	·	·	13%	·
COC(=O)c1ccc(NC(=O)c2ccccc2N(C)S(=O)(=O)c2ccccc2)cc1	·	5	16*	8	-1%	?
COc1ccc(-c2coc3c(C(=O)NCc4ccc(OC)c(OC)c4)cccc23)c(C)c1	·	-75*	·	·	·	·
COc1ccc(Cc2nnc(SCC(=O)N3CCCC3)o2)cc1	-17%	-13	-1	4	7%	61%
CCC(=O)NCCc1nc2cc(NC(=O)COc3ccccc3)ccc2n1C	87%	40	29*	78*	8%	-19%
CCOc1ccccc1NC(=O)c1cc(=O)c2ccc(C)cc2o1	·	13	·	·	·	·
SMILES	Pf growth 48h	HCMV antiviral	CHX counter	Shiga inhibitor	HCV inhibitor	Pf growth 96h
COc1ccc(-c2csc(N3C(=N)SCC3=O)n2)cc1	135%	-35	49*	163*	-15%	188%
Cc1nn(-c2ccccc2)cc1C(=S)Nc1ccccc1	64%	-23	27*	64*	-20%	69%
Cc1ccccc1C(=O)NNS(=O)(=O)c1ccc(F)cc1	·	-37	·	·	·	·
Nc1ccn([C@@H]2O[C@H](CO)[C@@H](O)[C@@H]2O)c(=O)n1	20%	-100*	-1	2	?	38%
CCOC(=O)C1=C(CN2CCN(c3cccc(Cl)c3)CC2)NC(=O)NC1c1ccc(Cl)cc1 (centres undefined)	·	8	·	·	·	·
COc1ccc2c(c1)C(C1=C(O)CC(C)(C)CC1=O)C1=C(CC(C)(C)CC1=O)O2 (centres undefined)	·	-20	-3	-8	10%	-25%
COc1ccc(C(=O)/C=C/Nc2ccc([N+](=O)[O-])cc2)cc1	110%	?	85*	114*	-5%	-4%
COc1cc2c(cc1NC(=O)c1ccco1)CCCC2	·	152	52*	57*	?	·
Cc1cc(-c2cccc([N+](=O)[O-])c2)nc2ccccc12	50%	17	12	-1	?	i
Cc1cc(C(C)(C)C)c(O)c(C(C)(C)C)c1	10%	-27	1	-4	-7%	21%
COc1ccc(C(=O)NNC(=O)OC(C)(C)C)cc1	-8%	-32	1	-8	12%	12%
CC(Cl)C(=O)NN=C(c1ccccc1)c1ccccc1 (centres undefined)	4%	-11	16*	41	-15%	13%
CCCC(=O)Nc1cc(C(=O)N(C)CC(OC)OC)ccc1S(=O)(=O)c1ccc(C)cc1	1%[0.00184 µM]	34	-4	-7	?	-7%
CN(C)S(=O)(=O)c1cccc(NC(=O)COc2cccc(C#N)c2)c1	22%	?	12	3	?	8%
CCOC(=O)c1sc(N=Nc2c(O)[nH]c(=O)[nH]c2=O)c(C(=O)OCC)c1C	25%	·	1	-3	-8%	-6%
O=C(CSc1nc2ccccc2c(=O)n1-c1ccccc1F)Nc1ccc2c(c1)CCC2	?	-67*	-1	-3	?	?
CC1CCCC(NC(=S)Nc2ccc(SC(F)F)cc2)C1C (centres undefined)	?	?	25*	36	32µM*	·
CCCCNc1oc(-c2cccs2)nc1S(=O)(=O)c1ccccc1	·	?	-4	-6	10µM*	?
Cc1nc(SCC(=O)N2CCN(c3ccccn3)CC2)c(C#N)c(C)c1C	·	-16	·	·	?	·
O=C(Nc1nc2c(s1)C(=O)CCC2)c1ccccc1	391%	121	43*	48	14%	?
CCN1C(=O)/C(=C/c2cccs2)SC1=Nc1ccc(OC)cc1	-22%	-10	-3	-3	5%	4.7µM*
COc1ccc(C2NC(=O)NC(C)=C2C(=O)OC2CCC(C)CC2)cc1 (centres undefined)	4%	?	-1	-7	?	?
COc1ccc(-c2ccc(CN3C(C(C)C)C(=O)N(Cc4cn(CC5CCCCC5)nn4)CCS3(=O)=O)cc2)cc1OC (centres undefined)	·	3	·	·	·	·
Cc1ccc(CCNC(=O)CCCn2nc(C)c3c(C)n(-c4ccccc4)nc3c2=O)cc1	·	-11	·	·	·	·
CCOc1cccc(/C=N/Nc2ccc(S(=O)(=O)N(CC)CC)cn2)c1O	2.9µM*	-100*	-2	15	?	2.6µM*
Cc1cccc2c(=O)cc(CSc3ccccc3NC(=O)c3cccc(Cl)c3)[nH]c12	·	25	·	·	·	·
CCCCCC(=O)NC(=S)Nc1ccc(N2CCCCC2)c(Cl)c1	?	24	-6	-25	19%	?
CNC(=O)[C@@]1(C)C=C[C@@H](Cc2ccccc2)N1C(=O)OC	32%	-17	22*	50	32%	-23%
O=C(CSc1nc2ccccc2c(=O)n1-c1ccc(F)cc1F)Nc1ccc2c(c1)CCC2	9.3µM*	-72*	59*	80*	?	?
